Source: PubChem BioAssay (EPA / NIEHS)
Records with an inconclusive call do not appear. Active and inactive are the calls of the source. The calls were made as follows, unless noted: active = hit-call score of the fitted dose curve at least 0.9, where 1 is the maximum; inconclusive = response in the unintended direction; inactive = score below 0.9.

How the values were obtained:
[1] = ATG_TGFb_CIS: Attagene CIS-FACTORIAL HepG2 Assay for human Transforming Growth Factor (TGF) (AID 2282967; active = hit-call score of the fitted dose curve at least 0.9, where 1 is the maximum; inactive = score below 0.9); conditions: HepG2 Attagene CIS TGFb reporter, mRNA transcription; actives raise or lower the signal
How it was run: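 Endogenous TGFB1-linked transcription factor activity read as reporter mRNA via RT-PCR and capillary electrophoresis, 24 h after dosing transiently transfected HepG2 cells. Gain or loss of signal fitted relative to DMSO.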

[2] = molecular target: X-box-binding protein 1 (Homo sapiens) (UniProt P17861); assay: ATG_Xbp1_CIS: Attagene CIS-FACTORIAL HepG2 Assay for human X-box Binding Protein 1 (XBP1) (AID 2282972; active = hit-call score of the fitted dose curve at least 0.9, where 1 is the maximum; inactive = score below 0.9); conditions: HepG2 XBP1 cis-element reporter, Attagene multiplex; actives raise or lower the signal
How it was run: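 Multiplexed cis-reporter readout in transfected HepG2 liver cells. Exposure lasted 24 hours. Activity in either direction was fitted against DMSO as negative control and baseline.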

[3] = ATG_M_19_TRANS: Attagene TRANS-FACTORIAL HepG2 Assay for M19 Transcription Factor (Internal Marker) (AID 2282974); conditions: HepG2 Attagene TRANS-FACTORIAL M19 internal marker reporter
How it was run: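 HepG2 cells transiently transfected with multiple GAL4-UAS reporter transcription units were exposed to chemicals for 24 h. Reporter mRNA was read by RT-PCR, 6-FAM primer extension, HpaI digestion and capillary electrophoresis; gain of signal fitted relative to DMSO.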

[4] = ATG_GAL4_TRANS: Attagene TRANS-FACTORIAL HepG2 Assay for GAL4 (Internal Marker) (AID 2282976); conditions: HepG2 Attagene TRANS GAL4 internal marker reporter
How it was run: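 Background-control readout: GAL4-UAS reporter transcript in transiently transfected HepG2 cells after 24 h compound exposure. Measured by RT-PCR, 6-FAM primer extension, HpaI digest and capillary electrophoresis; gain-of-signal fit versus DMSO.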

[5] = molecular target: Oxysterols receptor LXR-beta (Homo sapiens) (UniProt P55055); assay: ATG_LXRb_TRANS: Attagene TRANS-FACTORIAL HepG2 Assay for human Liver X Receptor beta (LXRb) (AID 2282981); conditions: HepG2 Attagene TRANS GAL4-LXRb reporter, mRNA
How it was run: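 Liver-derived HepG2 cells transfected with Gal4-responsive reporters were dosed for 24 h. Activation was scored as rise in reporter mRNA, by RT-PCR and capillary electrophoresis, above DMSO baseline.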

[6] = molecular target: Hepatocyte nuclear factor 4-alpha (Homo sapiens) (UniProt P41235); assay: ATG_HNF4a_TRANS: Attagene TRANS-FACTORIAL HepG2 Assay for human Hepatocyte Nuclear Factor 4 alpha (HNF4a) (AID 2282982); conditions: HepG2 HNF4a transactivation reporter, mRNA readout
How it was run: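 Using HepG2 liver cells transfected with GAL4-UAS reporter units, chemical-induced mRNA increases were assessed after 24 hours. Fluorescent RT-PCR fragments were separated by capillary electrophoresis and compared with DMSO negative controls.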

[7] = ATG_M_32_TRANS: Attagene TRANS-FACTORIAL HepG2 Assay for M32 Transcription Factor (Internal Marker) (AID 2282984); conditions: HepG2 Attagene TRANS M32 internal marker reporter
How it was run: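 Fluorescence-detected mRNA induction, HepG2 liver cells, 24 h after dosing. Multiple GAL4-UAS reporter units introduced by transient transfection; background-control endpoint analysed for gain of signal against DMSO.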

[8] = molecular target: Nuclear receptor subfamily 4 group A member 2 (Homo sapiens) (UniProt P43354); assay: ATG_NURR1_TRANS: Attagene TRANS-FACTORIAL HepG2 Assay for human Nuclear Receptor Related Protein 1 (NURR1) (AID 2282985); conditions: HepG2 Attagene TRANS reporter, mRNA readout
How it was run: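 Chimeric NR-Gal4 proteins were expressed in human HepG2 cells bearing GAL4-UAS reporter units, and induced reporter mRNA was quantified 24 h post-dosing by RT-PCR and capillary electrophoresis.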

[9] = molecular target: Nuclear respiratory factor 1 (Homo sapiens) (UniProt Q16656); assay: ATG_NRF1_CIS: Attagene CIS-FACTORIAL HepG2 Assay for human Nuclear Respiratory Factor 1 (NRF1) Orphan Gene (AID 2282987; active = hit-call score of the fitted dose curve at least 0.9, where 1 is the maximum; inactive = score below 0.9); conditions: HepG2 NRF1 cis-element reporter, Attagene multiplex; actives raise or lower the signal
How it was run: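 HepG2 cells transiently transfected with multiple reporter transcription units under cis-regulatory promoter control, so endogenous transcription-factor activity is read. After 24 h compound exposure, reporter mRNA quantified by RT-PCR, fluorescent labelling, HpaI digestion and capillary electrophoresis; bidirectional fitting versus DMSO.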

[10] = molecular target: Estrogen receptor (Homo sapiens) (UniProt P03372); assay: ATG_ERa_TRANS: Attagene TRANS-FACTORIAL HepG2 Assay for human Estrogen Receptor alpha (ERa) (AID 2282970); conditions: HepG2 Attagene TRANS ERa GAL4 reporter, mRNA
How it was run: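 Gal4-fusion ERa transactivation, measured as reporter transcript level in transiently transfected HepG2 cells. Exposure 24 h; RT-PCR plus capillary electrophoresis with fluorescence detection.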

[11] = molecular target: Androgen receptor (Homo sapiens) (UniProt P10275); assay: ATG_AR_TRANS: Attagene TRANS-FACTORIAL HepG2 Assay for human Androgen Receptor (AR) (AID 2282973); conditions: HepG2 Attagene TRANS-FACTORIAL AR reporter transcription
How it was run: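 HepG2 cells transiently transfected with AR-Gal4 chimera and GAL4-UAS reporter units; chemical exposure 24 h. Reporter mRNA quantified by RT-PCR with fluorescent labelling and capillary electrophoresis; gain-of-signal fitted against DMSO.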

[12] = molecular target: Glucocorticoid receptor (Homo sapiens) (UniProt P04150); assay: ATG_GR_TRANS: Attagene TRANS-FACTORIAL HepG2 Assay for human Glucocorticoid Receptor (GR) (AID 2282978); conditions: HepG2 Attagene TRANS GR reporter, mRNA transcription;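 also: activators score as hits since higher reporter transcript over DMSO is fitted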
How it was run: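 HepG2 cells transiently transfected with multiplexed reporter units in which chimeric NR-GAL4 proteins drive GAL4-UAS reporters; 24 h compound exposure. Reporter mRNA measured by RT-PCR, 6-FAM labelling, HpaI digestion and capillary electrophoresis; gain-of-signal fitted versus DMSO.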

[13] = ATG_M_06_TRANS: Attagene TRANS-FACTORIAL HepG2 Assay for M06 Transcription Factor (Internal Marker) (AID 2282983); conditions: HepG2 Attagene TRANS M06 internal marker reporter
How it was run: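 mRNA levels of a reporter transcript, quantified as FAM fluorescence on capillary electrophoresis, served as readout. HepG2 cells expressing exogenous GAL4-chimera reporter constructs were exposed for 24 h. Gain of signal over DMSO was evaluated.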

[14] = molecular target: Transcriptional activator Myb (Homo sapiens) (UniProt P10242); assay: ATG_Myb_CIS: Attagene CIS-FACTORIAL HepG2 Assay for human Myeloblastosis (Myb) Proto-Oncogene Transcription Factor (AID 2282986; active = hit-call score of the fitted dose curve at least 0.9, where 1 is the maximum; inactive = score below 0.9); conditions: HepG2 Attagene CIS-FACTORIAL Myb reporter transcription; actives raise or lower the signal
How it was run: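 HepG2 cells were transiently transfected with cis-regulated multiple reporter transcription units reflecting endogenous Myb activity, then exposed to compound for 24 hours. Reporter mRNA was measured by RT-PCR with capillary electrophoresis; bidirectional fitting versus DMSO baseline.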

[15] = molecular target: Bile acid receptor (Homo sapiens) (UniProt Q96RI1); assay: ATG_FXR_TRANS: Attagene TRANS-FACTORIAL HepG2 Assay for Farnesoid X Receptor (FXR) (AID 2282979); conditions: HepG2 Attagene TRANS FXR-GAL4 reporter transcription;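 also: hits raise reporter mRNA above DMSO so AC50 marks FXR activation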
How it was run: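 HepG2 cells were transiently transfected with GAL4-UAS reporters driven by chimeric NR-Gal4 proteins and dosed for 24 h. Reporter mRNA was quantified by RT-PCR, fluorescent labelling, HpaI digestion and capillary electrophoresis, with gain of signal scored versus DMSO.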

[16] = molecular target: Steroid hormone receptor ERR1 (Homo sapiens) (UniProt P11474); assay: ATG_ERRa_TRANS: Attagene TRANS-FACTORIAL HepG2 Assay for human Estrogen-Related Receptor alpha (ERRa) (AID 2282971); conditions: HepG2 Attagene TRANS reporter, ERRa transactivation
How it was run: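 HepG2 cells transiently transfected with GAL4-UAS reporter units and chimeric NR-Gal4 constructs; after 24 hour compound incubation, reporter mRNA quantified by RT-PCR, fluorescent labelling and capillary electrophoresis, gain of signal versus DMSO.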

[17] = molecular target: Oxysterols receptor LXR-alpha (Homo sapiens) (UniProt Q13133); assay: ATG_LXRa_TRANS: Attagene TRANS-FACTORIAL HepG2 Assay for human Liver X Receptor alpha (LXRa) (AID 2282980); conditions: HepG2 Attagene TRANS reporter, LXRa transactivation
How it was run: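 HepG2 cells transiently transfected with GAL4-UAS reporter units for chimeric NR-Gal4 proteins, exposed to chemicals for 24 h. Reporter mRNA quantified by RT-PCR and capillary electrophoresis; gain of signal fitted relative to DMSO.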

[18] = molecular target: Nuclear receptor subfamily 1 group I member 3 (Homo sapiens) (UniProt Q14994); assay: ATG_CAR_TRANS: Attagene TRANS-FACTORIAL HepG2 Assay for human Constitutive Androstane Receptor (CAR) (AID 2282969); conditions: HepG2 Attagene TRANS-FACTORIAL CAR reporter;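 also: activators raise reporter mRNA above DMSO so AC50 marks induction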
How it was run: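 Steps: transient transfection of HepG2 with multiple GAL4-UAS reporter units; 24 h compound incubation; RNA isolation, RT-PCR, 6-FAM primer extension, HpaI digest; capillary electrophoresis. Gain-of-signal relative to DMSO negative control.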

Measured: AC50

Sequence of Glucocorticoid receptor (Homo sapiens) (P04150 whole entry, looked up, the tested form may be a part): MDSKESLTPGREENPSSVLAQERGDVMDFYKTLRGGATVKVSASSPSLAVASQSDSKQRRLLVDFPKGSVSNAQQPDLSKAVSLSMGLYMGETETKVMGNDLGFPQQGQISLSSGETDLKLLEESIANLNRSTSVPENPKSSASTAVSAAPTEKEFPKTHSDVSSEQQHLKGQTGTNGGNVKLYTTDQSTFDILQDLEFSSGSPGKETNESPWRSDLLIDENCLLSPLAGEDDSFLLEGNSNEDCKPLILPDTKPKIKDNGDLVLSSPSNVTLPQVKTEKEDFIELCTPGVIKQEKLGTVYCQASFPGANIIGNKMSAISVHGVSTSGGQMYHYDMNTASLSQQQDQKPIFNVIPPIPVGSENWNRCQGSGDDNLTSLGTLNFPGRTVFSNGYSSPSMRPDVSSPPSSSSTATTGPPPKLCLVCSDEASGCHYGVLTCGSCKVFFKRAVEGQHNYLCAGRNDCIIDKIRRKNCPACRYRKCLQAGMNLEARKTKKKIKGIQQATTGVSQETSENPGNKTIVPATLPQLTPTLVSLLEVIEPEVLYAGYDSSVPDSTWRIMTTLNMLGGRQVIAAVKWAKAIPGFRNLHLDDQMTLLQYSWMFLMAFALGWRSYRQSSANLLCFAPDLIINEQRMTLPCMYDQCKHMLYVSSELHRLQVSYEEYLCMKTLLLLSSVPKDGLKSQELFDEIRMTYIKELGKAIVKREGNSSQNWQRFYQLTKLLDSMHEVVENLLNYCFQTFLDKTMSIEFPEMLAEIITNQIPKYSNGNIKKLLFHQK
Sequence of Nuclear respiratory factor 1 (Homo sapiens) (Q16656 whole entry, looked up): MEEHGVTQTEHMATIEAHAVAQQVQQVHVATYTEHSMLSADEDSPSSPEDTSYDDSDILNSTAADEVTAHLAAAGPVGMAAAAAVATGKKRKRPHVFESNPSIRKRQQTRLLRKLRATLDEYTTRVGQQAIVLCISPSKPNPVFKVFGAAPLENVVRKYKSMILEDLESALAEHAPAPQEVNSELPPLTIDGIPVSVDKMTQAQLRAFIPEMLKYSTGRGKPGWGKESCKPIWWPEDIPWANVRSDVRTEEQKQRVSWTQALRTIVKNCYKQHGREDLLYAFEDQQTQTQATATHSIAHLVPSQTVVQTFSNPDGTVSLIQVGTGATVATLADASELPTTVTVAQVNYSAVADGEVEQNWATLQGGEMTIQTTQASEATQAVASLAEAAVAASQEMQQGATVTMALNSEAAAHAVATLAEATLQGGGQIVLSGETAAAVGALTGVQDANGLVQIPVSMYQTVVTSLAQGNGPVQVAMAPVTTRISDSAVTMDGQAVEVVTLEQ
Sequence of Bile acid receptor (Homo sapiens) (Q96RI1 whole entry, looked up, the tested form may be a part): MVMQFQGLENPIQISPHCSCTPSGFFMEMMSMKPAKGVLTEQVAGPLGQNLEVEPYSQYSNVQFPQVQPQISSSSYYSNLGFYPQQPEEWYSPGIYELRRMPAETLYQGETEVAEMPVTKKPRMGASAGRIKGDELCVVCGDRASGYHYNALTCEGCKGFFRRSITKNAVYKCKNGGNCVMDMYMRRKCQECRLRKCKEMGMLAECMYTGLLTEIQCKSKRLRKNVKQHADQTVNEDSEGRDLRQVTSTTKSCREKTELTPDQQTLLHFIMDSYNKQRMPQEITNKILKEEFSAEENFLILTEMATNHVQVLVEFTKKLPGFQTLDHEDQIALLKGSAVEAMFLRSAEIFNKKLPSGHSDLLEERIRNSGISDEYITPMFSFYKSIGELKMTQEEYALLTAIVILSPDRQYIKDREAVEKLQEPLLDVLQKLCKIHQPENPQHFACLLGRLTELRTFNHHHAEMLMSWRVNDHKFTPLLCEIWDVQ
Sequence of Oxysterols receptor LXR-alpha (Homo sapiens) (Q13133 whole entry, looked up, the tested form may be a part): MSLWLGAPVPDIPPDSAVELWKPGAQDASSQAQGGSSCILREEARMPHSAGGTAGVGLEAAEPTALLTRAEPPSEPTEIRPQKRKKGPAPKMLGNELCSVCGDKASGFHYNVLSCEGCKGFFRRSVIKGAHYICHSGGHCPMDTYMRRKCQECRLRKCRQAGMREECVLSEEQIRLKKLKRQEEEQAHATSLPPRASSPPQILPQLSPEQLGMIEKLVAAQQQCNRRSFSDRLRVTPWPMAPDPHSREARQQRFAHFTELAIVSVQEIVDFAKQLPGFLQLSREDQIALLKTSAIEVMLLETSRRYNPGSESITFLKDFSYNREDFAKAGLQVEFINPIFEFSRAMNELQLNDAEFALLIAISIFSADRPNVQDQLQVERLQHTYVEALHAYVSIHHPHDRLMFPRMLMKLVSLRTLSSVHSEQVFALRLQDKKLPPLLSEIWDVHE
Sequence of Hepatocyte nuclear factor 4-alpha (Homo sapiens) (P41235 whole entry, looked up, the tested form may be a part): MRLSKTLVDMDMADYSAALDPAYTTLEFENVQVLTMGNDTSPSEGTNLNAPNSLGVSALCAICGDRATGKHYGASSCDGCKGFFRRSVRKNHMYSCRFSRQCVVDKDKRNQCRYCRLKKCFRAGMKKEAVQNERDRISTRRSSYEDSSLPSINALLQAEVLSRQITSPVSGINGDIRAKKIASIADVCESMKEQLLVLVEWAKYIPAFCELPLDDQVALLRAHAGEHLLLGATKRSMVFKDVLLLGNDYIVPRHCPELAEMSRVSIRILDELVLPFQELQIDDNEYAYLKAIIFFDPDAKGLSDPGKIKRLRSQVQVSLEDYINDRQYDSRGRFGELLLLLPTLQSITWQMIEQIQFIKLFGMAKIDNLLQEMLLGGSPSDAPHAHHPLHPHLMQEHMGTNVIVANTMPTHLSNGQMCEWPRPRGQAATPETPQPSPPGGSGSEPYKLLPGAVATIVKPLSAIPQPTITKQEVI
Sequence of Steroid hormone receptor ERR1 (Homo sapiens) (P11474 whole entry, looked up, the tested form may be a part): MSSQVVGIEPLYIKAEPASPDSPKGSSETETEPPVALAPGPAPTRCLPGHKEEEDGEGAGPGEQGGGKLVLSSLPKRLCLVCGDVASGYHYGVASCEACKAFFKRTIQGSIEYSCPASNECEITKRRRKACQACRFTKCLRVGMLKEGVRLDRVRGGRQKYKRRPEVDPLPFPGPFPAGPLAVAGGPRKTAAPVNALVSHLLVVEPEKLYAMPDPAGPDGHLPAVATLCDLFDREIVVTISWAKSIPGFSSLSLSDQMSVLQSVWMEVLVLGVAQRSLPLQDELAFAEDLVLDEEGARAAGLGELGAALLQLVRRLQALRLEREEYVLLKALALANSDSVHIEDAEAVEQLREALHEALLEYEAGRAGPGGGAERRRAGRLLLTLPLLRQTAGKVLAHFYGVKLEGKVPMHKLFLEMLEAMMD
Sequence of Nuclear receptor subfamily 4 group A member 2 (Homo sapiens) (P43354 whole entry, looked up, the tested form may be a part): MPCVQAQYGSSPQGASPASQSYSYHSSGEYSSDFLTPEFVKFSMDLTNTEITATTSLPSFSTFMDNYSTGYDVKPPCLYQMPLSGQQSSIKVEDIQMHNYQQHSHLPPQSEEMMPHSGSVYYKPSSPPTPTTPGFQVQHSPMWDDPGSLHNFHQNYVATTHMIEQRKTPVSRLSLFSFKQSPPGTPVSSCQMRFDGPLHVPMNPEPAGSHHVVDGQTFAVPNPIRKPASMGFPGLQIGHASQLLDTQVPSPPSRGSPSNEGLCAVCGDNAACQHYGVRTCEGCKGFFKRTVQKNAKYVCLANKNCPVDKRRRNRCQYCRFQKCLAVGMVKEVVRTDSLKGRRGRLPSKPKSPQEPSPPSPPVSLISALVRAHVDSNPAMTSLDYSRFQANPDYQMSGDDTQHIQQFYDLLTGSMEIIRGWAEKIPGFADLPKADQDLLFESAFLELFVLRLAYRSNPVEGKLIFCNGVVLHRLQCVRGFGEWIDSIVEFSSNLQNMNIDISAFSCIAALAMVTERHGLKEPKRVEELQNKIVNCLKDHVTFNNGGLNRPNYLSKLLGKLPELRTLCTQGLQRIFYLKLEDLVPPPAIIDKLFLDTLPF
Sequence of Androgen receptor (Homo sapiens) (P10275 whole entry, looked up, the tested form may be a part): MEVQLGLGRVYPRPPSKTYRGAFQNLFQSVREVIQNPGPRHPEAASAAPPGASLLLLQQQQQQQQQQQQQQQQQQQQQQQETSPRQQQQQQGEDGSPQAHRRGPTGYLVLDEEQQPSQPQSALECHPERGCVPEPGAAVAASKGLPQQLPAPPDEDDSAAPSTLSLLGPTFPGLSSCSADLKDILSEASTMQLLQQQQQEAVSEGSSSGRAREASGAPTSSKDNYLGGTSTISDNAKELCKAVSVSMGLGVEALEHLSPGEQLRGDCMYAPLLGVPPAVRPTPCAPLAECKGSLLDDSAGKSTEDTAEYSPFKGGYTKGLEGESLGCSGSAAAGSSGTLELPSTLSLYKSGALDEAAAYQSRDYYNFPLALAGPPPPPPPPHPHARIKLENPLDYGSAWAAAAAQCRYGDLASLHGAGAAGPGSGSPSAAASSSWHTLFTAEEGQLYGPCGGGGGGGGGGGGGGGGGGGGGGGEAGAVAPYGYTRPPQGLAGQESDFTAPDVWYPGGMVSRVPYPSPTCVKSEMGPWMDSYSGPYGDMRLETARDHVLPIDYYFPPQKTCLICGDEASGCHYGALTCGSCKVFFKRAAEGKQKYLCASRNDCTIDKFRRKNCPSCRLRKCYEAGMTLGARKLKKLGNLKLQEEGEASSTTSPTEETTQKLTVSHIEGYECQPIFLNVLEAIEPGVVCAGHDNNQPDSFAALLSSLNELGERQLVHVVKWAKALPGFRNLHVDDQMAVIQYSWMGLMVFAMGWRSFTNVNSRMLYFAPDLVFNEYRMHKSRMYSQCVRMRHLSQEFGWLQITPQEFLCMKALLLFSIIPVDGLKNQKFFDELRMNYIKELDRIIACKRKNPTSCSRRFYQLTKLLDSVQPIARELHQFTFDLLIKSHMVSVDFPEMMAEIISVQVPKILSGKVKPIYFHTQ
Sequence of X-box-binding protein 1 (Homo sapiens) (P17861 whole entry, looked up): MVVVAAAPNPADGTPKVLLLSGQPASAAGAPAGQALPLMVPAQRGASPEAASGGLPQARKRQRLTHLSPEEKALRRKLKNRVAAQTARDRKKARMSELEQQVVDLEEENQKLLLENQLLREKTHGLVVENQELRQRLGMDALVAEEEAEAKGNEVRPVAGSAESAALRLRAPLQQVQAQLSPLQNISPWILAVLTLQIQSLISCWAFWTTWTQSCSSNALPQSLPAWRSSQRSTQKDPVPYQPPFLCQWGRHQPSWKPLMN

Cc1ccccc1N
inactive: [1] | [2] | [3] | [4] | [5] | [6] | [7] | [8] | [9]

Cc1cc(=O)[nH]o1
inactive: [1] | [10] | [2] | [11] | [4] | [12] | [5] | [6] | [13] | [7] | [14] | [9]

c1cc[c]([Hg][c]2ccccc2)cc1
inactive: [1] | [10] | [11] | [15] | [5] | [6] | [13] | [7] | [8] | [9]
active: [2] 18.7 µM

O=C(OC1CCCCC1)c1ccccc1C(=O)OC1CCCCC1
inactive: [2] | [12] | [15] | [13] | [7] | [8] | [14] | [9]
active: [1] 62.1 µM | [10] 3.1 µM

C=CC#N
inactive: [1] | [10] | [16] | [2] | [3] | [4] | [17] | [7] | [8] | [14] | [9]

C=CCc1ccc(OC)cc1
inactive: [1] | [18] | [2] | [4] | [17] | [13] | [7] | [8] | [14] | [9]

Nc1ccc(Cl)cc1C(=O)c1ccccc1
inactive: [1] | [16] | [2] | [3] | [4] | [12] | [15] | [7] | [14] | [9]
active: [10] 3.63 µM | [13] 160 µM

CC(C)c1ccc(CO)cc1
active: [10] 60.1 µM
inactive: [1] | [16] | [2] | [3] | [15] | [17] | [13] | [7] | [14] | [9]

CCC[CH2][Sn]([Cl])([Cl])[Cl]
inactive: [1] | [16] | [2] | [3] | [4] | [15] | [6] | [9]

C=C(C)C#N
inactive: [1] | [10] | [2] | [3] | [4] | [15] | [17] | [6] | [7] | [14] | [9]

COc1ccc(C=O)cc1OC
active: [10] 58.6 µM
inactive: [1] | [16] | [2] | [3] | [5] | [6] | [13] | [7] | [8] | [14] | [9]

Cc1cc(Cl)ccc1O[C@H](C)C(=O)O
inactive: [1] | [2] | [6] | [13] | [8] | [14] | [9]

ClC(Cl)=C(Cl)C(Cl)=C(Cl)Cl
active: [2] 137 µM
inactive: [1] | [10] | [3] | [12] | [17] | [5] | [6] | [13] | [7] | [8] | [9]

CCOC(=O)CP(=O)(OCC)OCC
inactive: [1] | [16] | [2] | [3] | [4] | [17] | [6] | [7] | [8] | [14] | [9]

C[C@H]1O[C@@H](O[C@H]2[C@@H](O)C[C@H](O[C@H]3[C@@H](O)C[C@H](O[C@H]4CC[C@@]5(C)[C@H](CC[C@@H]6[C@@H]5CC[C@]5(C)[C@@H](C7=CC(=O)OC7)CC[C@]65O)C4)O[C@@H]3C)O[C@@H]2C)C[C@H](O)[C@@H]1O
inactive: [1] | [10] | [5] | [6] | [13] | [8] | [9]
active: [2] 0.497 µM

Nc1cccc2ccccc12
inactive: [1] | [10] | [2] | [3] | [5] | [8] | [14] | [9]

CCSC(C)CC1CC(=O)C(C(CC)=NOC/C=C/Cl)=C(O)C1 (stereo not given)
inactive: [1] | [10] | [16] | [2] | [11] | [3] | [12] | [17] | [13] | [7] | [8] | [9]
